This note sets out measurements from PubChem BioAssay (NCI).

Some test systems named below: NCI/ADR-RES ovarian; T-47D breast; BT-549 breast; MDA-MB-435 melanoma; SW-620 colon; MCF7 breast; HCT-116 colon; HCC-2998 colon; KM12 colon.
Holding throughout (assay): NCI-60 one-dose screen, 48 h (100 = growth as untreated, 0 = no growth, -100 = all killed)
What all share (conditions): 10 µM unless noted

This is part of a sample that, as a whole, favours compounds with a hit. Of some 83,000 tested, about 20% had one in any assay.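 The endpoint reported here, percent growth, reads 100 for growth as untreated, 0 for no net growth and -100 for all cells dead.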 A number with no mark means an inactive call. Calls of active or inactive are those of the source. How the source made its calls: active means growth percent below 10; inactive means the rest.

For the molecule `Nc1nc([Se])c2ncn(C3OC(CO)C(O)C3O)c2n1` (stereo not given), the growth was 41.5% in the test on NCI/ADR-RES ovarian; 93.5% in the test with T-47D breast; 69.7% with BT-549 breast; 74.3% with MDA-MB-435 melanoma; 82.1% in the test on SW-620 colon; 42.9% in the test with MCF7 breast. The results for the growth with HCT-116 colon, with HCC-2998 colon and in the test with KM12 colon were 28.1%, 88.7% and 82.5%, respectively.

For `NC(=S)c1cn(C2OC(CO)C(O)C2O)c2ncnc(N)c12` (stereo not given), the growth is -25.8% (active) with NCI/ADR-RES ovarian; -16.9% (active) with T-47D breast; -43.1% (active) in the test on BT-549 breast; -40.5% (active) in the test on MDA-MB-435 melanoma; -27.6% (active) with SW-620 colon; 2.36% (active) with MCF7 breast. In addition, the growth in the test on HCT-116 colon was -16.3% (active); in the test with HCC-2998 colon it was -44.8% (active); with KM12 colon, -14.9% (active).

As to `OCc1ccc2c(c1)OCO2`, the growth in the test on NCI/ADR-RES ovarian was 105%; with T-47D breast, 86.4%; with BT-549 breast it was 106%; with MDA-MB-435 melanoma, 102%; in the test on SW-620 colon, 102%; in the test with MCF7 breast it was 93%. Further, the growth in the test on HCT-116 colon is 101%; with HCC-2998 colon, 102%; in the test with KM12 colon, 103%.

In the case of `O=C(c1ccccc1O)c1[nH]c(Cl)c(Cl)c1-n1c(C(=O)c2ccccc2O)cc(Cl)c1Cl`, the growth was -3.31% (active) in the test on NCI/ADR-RES ovarian; -10.1% (active) in the test with T-47D breast; -5.5% (active) with BT-549 breast; 3.49% (active) in the test with MDA-MB-435 melanoma; 7.86% (active) with SW-620 colon; 1.43% (active) in the test on MCF7 breast. Moreover, the growth in the test on HCT-116 colon is 0.716% (active); with HCC-2998 colon, 15.3%; in the test on KM12 colon, -19.3% (active).

With `C=CCCCN=C=S`, the growth was 87.2% in the test with NCI/ADR-RES ovarian; 47.3% in the test on T-47D breast; 67.1% with BT-549 breast; 61.2% with MDA-MB-435 melanoma; 66.5% with SW-620 colon; 40.5% in the test on MCF7 breast. In addition, the growth is 44.7% in the test with HCT-116 colon, 102% with HCC-2998 colon and 49.9% with KM12 colon.

As to `CC(C)COC(C[N+](=O)[O-])C(Cl)(Cl)Cl` (stereo not given), the growth is 94.2% in the test on NCI/ADR-RES ovarian; 111% with T-47D breast; 106% in the test with BT-549 breast; 111% in the test on MDA-MB-435 melanoma; 107% in the test with SW-620 colon; 98.8% in the test with MCF7 breast. For the same molecule, the growth is 111% in the test on HCT-116 colon, 102% with HCC-2998 colon and 104% with KM12 colon.

Turning to `COC(=O)[C@@H](C)C[C@H](Cc1cn(C)c2ccccc12)NC(=O)c1csc([C@@H](C[C@H](C(C)C)N(C)C(=O)[C@@H](NC(=O)[C@H]2CCCCN2C)C(C)C)OC(C)=O)n1`, the growth in the test with NCI/ADR-RES ovarian is 20.7%; with T-47D breast it was 67.7%; in the test with BT-549 breast it was -15.9% (active); in the test on MDA-MB-435 melanoma, -41.5% (active); in the test on SW-620 colon it was 26.8%; in the test on MCF7 breast, 17.8%. Besides, the growth with HCT-116 colon is 6.08% (active); in the test on HCC-2998 colon, 17.3%; in the test on KM12 colon, 9.11% (active).

With `Brc1ccc2c(c1)c(-c1nc(-c3c[nH]c4ncccc34)cs1)cn2CCN1CCCCC1`, the growth with NCI/ADR-RES ovarian was 75.2%; in the test with T-47D breast, 66.2%; with BT-549 breast, 89%; with MDA-MB-435 melanoma, 76.9%; in the test on SW-620 colon, 58.4%; with MCF7 breast, 47.1%. In addition, the growth in the test on HCT-116 colon was 51%; with HCC-2998 colon, 38.9%; with KM12 colon, 66.2%.

For the molecule `CN(C)C(=O)Oc1ccc(Br)cc1`, the growth with NCI/ADR-RES ovarian was 106%; in the test with T-47D breast it was 92.4%; with BT-549 breast, 103%; with MDA-MB-435 melanoma it was 104%; in the test with SW-620 colon, 109%; with MCF7 breast it was 88.7%. Further, the growth was 103% in the test on HCT-116 colon, 108% in the test on HCC-2998 colon and 101% in the test on KM12 colon.

For `CCn1c2ccccc2c2cc(C(=O)c3ccc(C)c4ccccc34)ccc21`, the growth in the test with NCI/ADR-RES ovarian was 6.35% (active); in the test with T-47D breast, 53.6%; in the test on BT-549 breast it was 21.9%; in the test on MDA-MB-435 melanoma, -34.1% (active); in the test on SW-620 colon, 11.8%; in the test with MCF7 breast, 14.4%. Further, the growth with HCT-116 colon was 12.1%; with HCC-2998 colon, 29.6%; in the test on KM12 colon, 13.4%.

Consider `O=[N+]([O-])c1cnc[nH]1`, for which the growth is 104% in the test on NCI/ADR-RES ovarian; 117% with T-47D breast; 112% in the test on BT-549 breast; 105% in the test with MDA-MB-435 melanoma; 104% in the test with SW-620 colon; 94.8% in the test with MCF7 breast. For the same molecule, the growth is 106% in the test with HCT-116 colon, 102% in the test with HCC-2998 colon and 107% in the test on KM12 colon.

Consider `COC(=O)C12CC(NC(=O)c3csc([C@@H](C[C@H](C(C)C)N(C)C(=O)[C@@H](NC(=O)[C@H]4CCCCN4C)C(C)C)OC(C)=O)n3)(C1)C2`, for which the growth was -4.67% (active) in the test on NCI/ADR-RES ovarian; 75.2% with T-47D breast; -25.8% (active) in the test on BT-549 breast; -43.7% (active) with MDA-MB-435 melanoma; 27.4% with SW-620 colon; 15.4% in the test with MCF7 breast. Also, the growth was 4.37% (active) in the test on HCT-116 colon, 10.4% in the test with HCC-2998 colon and 11.1% with KM12 colon.

In the case of `Nc1ccc(-c2nc3cc(F)ccc3[se]2)cc1F`, the growth was 91.5% in the test with NCI/ADR-RES ovarian; 14.6% in the test on T-47D breast; 67.8% in the test on BT-549 breast; 97.7% with MDA-MB-435 melanoma; 97.2% with SW-620 colon; 5.06% (active) in the test on MCF7 breast. In addition, the growth in the test on HCT-116 colon is 58.9%; in the test with HCC-2998 colon, 30.9%; in the test with KM12 colon it was 54%.

For `COC(=O)[C@@H](C)C[C@H](Cc1ccccc1)NC(=O)c1csc(CC[C@H](C(C)C)N(C)C(=O)[C@@H](NC(=O)[C@H]2CCCCN2C)C(C)C)n1`, the growth is 53.1% in the test on NCI/ADR-RES ovarian; 56.8% in the test on T-47D breast; 7.17% (active) with BT-549 breast; -48.6% (active) with MDA-MB-435 melanoma; 30.6% in the test on SW-620 colon; 20.3% with MCF7 breast. The figures for the growth in the test with HCT-116 colon, in the test on HCC-2998 colon and in the test on KM12 colon were 3.72% (active), 24.5% and 16.2%, respectively.

With `COC(=O)CCc1c[nH]c2ccc(N(CCCl)CCCl)cc12`, the growth is 52.7% in the test on NCI/ADR-RES ovarian; 60.2% in the test with T-47D breast; 57.4% in the test on BT-549 breast; 74.1% in the test on MDA-MB-435 melanoma; 47.5% with SW-620 colon; 30.9% in the test on MCF7 breast. Also, the growth in the test with HCT-116 colon is 53.1%; in the test on HCC-2998 colon, 84%; with KM12 colon it was 86.6%.
